Test [1] deals with Wnt5a (protein binding on small-molecule microarray). The test is described as follows: small molecules binding Wnt5a protein – biophysical, small-molecule microarray, 635/667 nm fluorescence, primary screen (AID 1142).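 Further: fluorescence read at 667 nm with signal to noise per printed feature.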 Particulars: 635 nm fluorescence, higher = more signal.
The nature of test [2]: ATP-based viability of Huh7 replicon cells – cell-based, CellTiter-Glo luminescence, basal, 48 h, cytotoxicity control for HCV replication inhibitor project, primary screen (AID 1143).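 Further: Huh7 hepatoma cells carrying a hepatitis C replication reporter with no stimulus; test concentration not given here.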 The following applies: higher = more signal, called active from +8 up or from −8 down. For orientation: A replicon is a self-replicating genome or part of one, used to study replication in cells.

A short description of test [3]: basal CRE-LacZ reporter activity in PC12 – cell-based, unstimulated, primary screen (AID 1145). Particulars: no forskolin, luminescence, 4.5 h, higher = more signal, called active from +8 up or from −8 down.
Test [4] is described as follows: forskolin-driven CRE-LacZ activity in PC12 – cell-based, CRE-LacZ reporter, forskolin-stimulated, primary screen (AID 1146).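 Further: PC12 cells with 6xCRE LacZ reporter stimulated by forskolin 10 µM; beta-galactosidase reporter signal reflecting CREB driven transcription.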 The following applies: luminescence, 4.5 h, higher = more signal, called active from +8 up or from −8 down.
For test [5], the target named is Streptavidin (Streptomyces avidinii) (UniProt P22629). The test is described as follows: compounds binding control protein streptavidin – biophysical, small-molecule microarray, 635/667 nm fluorescence, artefact control for SMM compound annotation, primary screen (AID 1147).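 Further: signal reflects streptavidin binding to arrayed compounds as a control protein.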 The following applies: higher = more signal.
The nature of test [6]: probe aInhba binding on compound microarray – biochemical, small-molecule microarray, 635/667 nm fluorescence, primary screen (AID 1148).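 Further: score merges 667nm spot fluorescence with signal-to-noise for antibody binding to printed compounds.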 The following applies: higher = more signal.
For test [7], the target named is Torsin-1A (Homo sapiens) (UniProt O14656). The test is described as follows: TOR1A wild-type binding on microarray – cell lysate, small-molecule microarray, lysate, 635/667 nm, primary screen (AID 1149). The following applies: COS7 hTOR1A-WT lysate, 635 nm fluorescence, higher = more signal.
Test [8] shares this target. The test is described as follows: torsin A mutant lysate binding on microarrays – cell lysate, small-molecule microarray, COS7 lysate, 635/667 nm fluorescence, primary screen (AID 1150).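 Further: score pools 667 nm emission and signal to noise measuring lysate protein binding.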 The following applies: COS7 hTOR1A mutant lysate, 635 nm fluorescence, higher = more signal.
Test [9] relates to Sonic hedgehog protein (Shh). The test is described as follows: Sonic hedgehog microarray binding compounds – biochemical, small-molecule microarray, 635/667 nm fluorescence, primary screen (AID 1151).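 Further: Shh protein binding to compounds spotted on small-molecule microarray slides; score combines spot fluorescence intensity with signal-to-noise across triplicate slides.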 Particulars: 635 nm fluorescence, higher = more signal.
The nature of test [10]: optical density shifts of acrAB sulA E. coli – strain DRC41, OD650, 48 h, E. coli filamentation inducer project, primary screen (AID 1152).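 Further: E. coli MC1000 strain DRC41 lacking acrAB efflux pump and sulA.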 The following applies: higher = more signal, called active from +8 up or from −8 down.
The nature of test [11]: probe aLefty1 binding on compound microarray – biochemical, small-molecule microarray, 635/667 nm fluorescence, primary screen (AID 1153).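 Further: score merges spot fluorescence with signal-to-noise ratio from the scanned slide images.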 The following applies: higher = more signal.
Test [12] can be described thus: plasmodial surface anion channel blockers, osmotic lysis – cell-based, P. falciparum Indochina, OD700, 1 h, primary screen (AID 1154). Particulars: P. falciparum Indochina infected RBC osmotic lysis, higher = more signal, called active from +8 up or from −8 down.
The nature of test [13]: plasmodial surface anion channel blockers, osmotic lysis – cell-based, P. falciparum Indochina, OD700, 2 h, primary screen (AID 1155).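 Further: lysis reports solute entry through the parasite surface anion channel PSAC.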 The following applies: P. falciparum Indochina infected erythrocytes, higher = more signal, called active from +8 up or from −8 down.
The nature of test [14]: changes in parasitized red cell lysis, either direction – P. falciparum Indochina, OD700, 3 h, PSAC antagonist project, primary screen (AID 1156). Particulars: P. falciparum-infected erythrocytes, osmotic lysis, higher = more signal, called active from +8 up or from −8 down.
A short description of test [15]: plasmodial surface anion channel blockers, osmotic lysis – cell-based, P. falciparum Indochina, OD700, 18 h, primary screen (AID 1157). The following applies: P. falciparum Indochina infected erythrocytes, osmotic lysis OD700, 18 h; higher = more signal, called active from +8 up or from −8 down.
A short description of test [16]: S6 kinase pathway phospho-S6 level changes – cell-based, A549, cytoblot, luminescence, serum-stimulated, primary screen (AID 1158).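 Further: serum-stimulated A549 lung adenocarcinoma cells; signal is phosphorylated S6 detected by cytoblot immunostaining with HRP secondary.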 Particulars: 5 h, higher = more signal.
Test [17] deals with NADPH oxidase 2 (Homo sapiens) (UniProt P04839). The test is described as follows: compounds shifting NOX2 Amplex Red fluorescence – cell-based, HEK293-NOX2, PMA-stimulated, NOX inhibitor project, primary screen (AID 1159). Further: test concentration not given here. Particulars: 45 min, higher = more signal, called active from +8 up or from −8 down.
For test [18], the target named is NADPH oxidase 4 (Homo sapiens) (UniProt Q9NPH5). The test is described as follows: compounds shifting NOX4 Amplex Red fluorescence – cell-based, HEK293-NOX4, tetracycline-induced, NOX inhibitor project, primary screen (AID 1160). The following applies: HEK293-NOX4, Amplex Red H2O2 fluorescence, 45 min; higher = more signal, called active from +8 up or from −8 down.

In test [19] the target is NADPH oxidase 5 (Homo sapiens) (UniProt Q96PH1). The test is described as follows: compounds shifting NOX5 Amplex Red fluorescence – cell-based, HEK293-NOX5, NOX inhibitor project, primary screen (AID 1161). The following applies: HEK293-NOX5, ionomycin, 45 min, higher = more signal.
Test [20] can be described thus: Pseudomonas biofilm growth suppression – PAO1 strain, BacTiter-Glo luminescence, LB-PBS, primary screen (AID 1144). The following applies: P. aeruginosa PAO1 biofilm, 12 h, higher = more signal.

5 compounds from PubChem BioAssay can be followed below.

Activity calls are given as the source filed them. Unless noted, how the calls were made is not given here.

Chain of NADPH oxidase 2 (Homo sapiens) (P04839 whole entry, looked up): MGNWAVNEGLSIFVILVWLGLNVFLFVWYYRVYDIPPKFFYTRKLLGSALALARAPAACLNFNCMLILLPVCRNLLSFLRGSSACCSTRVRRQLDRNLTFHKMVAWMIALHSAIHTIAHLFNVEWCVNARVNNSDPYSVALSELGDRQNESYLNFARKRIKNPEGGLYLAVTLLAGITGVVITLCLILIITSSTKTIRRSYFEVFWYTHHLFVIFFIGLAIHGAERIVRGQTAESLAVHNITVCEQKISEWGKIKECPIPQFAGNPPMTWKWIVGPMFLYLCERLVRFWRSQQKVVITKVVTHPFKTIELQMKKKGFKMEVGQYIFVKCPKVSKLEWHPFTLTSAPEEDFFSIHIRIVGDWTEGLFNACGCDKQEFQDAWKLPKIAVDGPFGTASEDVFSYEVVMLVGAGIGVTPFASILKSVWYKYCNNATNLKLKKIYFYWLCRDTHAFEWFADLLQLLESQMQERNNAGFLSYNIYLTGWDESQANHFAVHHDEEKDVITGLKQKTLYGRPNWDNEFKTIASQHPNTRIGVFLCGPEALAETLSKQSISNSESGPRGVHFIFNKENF
Chain of NADPH oxidase 4 (Homo sapiens) (Q9NPH5 whole entry, looked up): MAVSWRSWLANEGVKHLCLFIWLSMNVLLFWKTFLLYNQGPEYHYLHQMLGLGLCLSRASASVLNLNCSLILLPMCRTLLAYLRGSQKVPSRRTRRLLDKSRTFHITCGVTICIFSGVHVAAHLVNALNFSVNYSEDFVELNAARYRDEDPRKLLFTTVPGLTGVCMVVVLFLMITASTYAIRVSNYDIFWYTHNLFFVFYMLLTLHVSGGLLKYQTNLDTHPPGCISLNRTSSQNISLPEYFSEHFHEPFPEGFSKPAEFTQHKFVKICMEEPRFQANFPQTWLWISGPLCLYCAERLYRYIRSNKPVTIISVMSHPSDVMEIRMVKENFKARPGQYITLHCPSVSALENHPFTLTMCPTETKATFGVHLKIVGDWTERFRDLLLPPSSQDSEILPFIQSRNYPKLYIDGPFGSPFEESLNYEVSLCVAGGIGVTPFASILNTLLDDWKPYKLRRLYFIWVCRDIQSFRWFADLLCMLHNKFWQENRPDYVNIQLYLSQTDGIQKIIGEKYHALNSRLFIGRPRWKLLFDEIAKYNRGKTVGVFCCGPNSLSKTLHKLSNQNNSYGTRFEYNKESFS
Chain of NADPH oxidase 5 (Homo sapiens) (Q96PH1 whole entry, looked up): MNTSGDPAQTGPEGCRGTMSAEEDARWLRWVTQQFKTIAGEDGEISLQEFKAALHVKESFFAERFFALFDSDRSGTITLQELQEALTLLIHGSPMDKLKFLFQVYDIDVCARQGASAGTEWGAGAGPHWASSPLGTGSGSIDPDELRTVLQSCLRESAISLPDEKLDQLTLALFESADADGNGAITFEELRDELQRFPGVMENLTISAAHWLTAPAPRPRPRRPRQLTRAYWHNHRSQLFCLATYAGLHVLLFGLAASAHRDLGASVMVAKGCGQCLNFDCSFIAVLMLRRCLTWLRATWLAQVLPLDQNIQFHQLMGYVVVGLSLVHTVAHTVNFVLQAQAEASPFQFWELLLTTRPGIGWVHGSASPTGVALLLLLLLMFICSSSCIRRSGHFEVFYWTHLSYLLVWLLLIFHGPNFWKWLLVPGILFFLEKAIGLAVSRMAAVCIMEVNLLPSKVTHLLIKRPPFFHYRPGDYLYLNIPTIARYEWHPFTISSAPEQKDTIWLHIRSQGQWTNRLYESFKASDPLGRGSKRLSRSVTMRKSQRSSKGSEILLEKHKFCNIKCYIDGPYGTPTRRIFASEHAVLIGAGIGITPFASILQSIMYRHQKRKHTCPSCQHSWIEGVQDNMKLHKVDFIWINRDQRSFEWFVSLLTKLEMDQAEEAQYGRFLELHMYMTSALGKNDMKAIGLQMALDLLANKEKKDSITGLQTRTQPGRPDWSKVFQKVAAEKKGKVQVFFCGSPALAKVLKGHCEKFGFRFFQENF
Chain of Torsin-1A (Homo sapiens) (O14656 whole entry, looked up): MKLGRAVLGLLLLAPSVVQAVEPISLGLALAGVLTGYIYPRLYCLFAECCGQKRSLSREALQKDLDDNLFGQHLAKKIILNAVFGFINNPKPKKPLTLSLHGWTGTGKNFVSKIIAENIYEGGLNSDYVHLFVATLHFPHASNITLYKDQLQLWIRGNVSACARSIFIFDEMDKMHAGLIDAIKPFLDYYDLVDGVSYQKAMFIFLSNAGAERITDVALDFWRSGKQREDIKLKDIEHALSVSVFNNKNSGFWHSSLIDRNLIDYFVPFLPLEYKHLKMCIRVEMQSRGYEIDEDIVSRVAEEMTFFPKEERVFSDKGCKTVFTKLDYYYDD
Chain of Streptavidin (Streptomyces avidinii) (P22629 whole entry, looked up): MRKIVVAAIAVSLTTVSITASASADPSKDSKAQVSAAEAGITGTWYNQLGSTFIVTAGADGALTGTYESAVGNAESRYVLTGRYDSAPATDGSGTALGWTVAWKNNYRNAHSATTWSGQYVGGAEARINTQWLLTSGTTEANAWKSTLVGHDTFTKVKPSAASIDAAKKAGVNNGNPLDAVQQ

Turning to `COc1cc([C@@H]2N[C@H](C(=O)O)Cc3c2[nH]c2ccccc32)cc(OC)c1OC`, the composite z-score in test [1] was 0.102; in test [5] it was 0.0855; in test [6] it was -0.0102; in test [7], 0.257; in [8] it was 0.285; in [9], 0.342. For the same compound, the composite z-score in [11] is -0.324. Besides, the z-score in test [2] was -1.81 (inactive); in test [3], 0.108 (inactive); in [4], -1.69 (inactive); in [10], 0.441 (inactive); in test [12], 0.604 (inactive); in test [13], 0.321 (inactive). Also, the z-score in [14] is 0.665 (inactive); in test [15] it was 0.198 (inactive); in test [16] it was 0.172; in [17] it was 2.14 (inactive); in [18], -0.0815 (inactive); in test [19], -1.1.

For the compound `C#CCCCON=C1C[C@@H](O)[C@@H](O)[C@@H]2[C@@H]3C(=O)N(Cc4ccc5c(c4)OCO5)C(=O)[C@@H]3CC[C@H]12`, the composite z-score is 0.322 in test [1]; 1.26 in test [5]; -0.261 in test [6]; 0.572 in test [7]; 0.267 in test [8]; 1.42 in test [9]. Besides, the composite z-score in test [11] was -0.161. Moreover, the z-score in [2] was 0.0582 (inactive); in test [20] it was 0.448 (inactive); in test [3], -0.657 (inactive); in test [4], 0.653 (inactive); in [10], 0.324 (inactive); in [16], -0.852. Moreover, the z-score was -0.275 (inactive) in test [17], 0.911 (inactive) in test [18] and -0.124 in test [19].

Regarding `CN1C(=O)C2C=CC(C(O)C3CC=CCC3)N(Nc3ccccc3)C2C1=O` (stereo not given), the composite z-score in test [1] was found to be 0.521; in test [5], 0.505; in test [6], 0.208; in test [7], 0.664; in [8], 1.06; in test [9] it was 1.57. The composite z-score in [11] was 0.346. In addition, the z-score was 0.758 (inactive) in test [2]; -0.269 (inactive) in test [20]; -0.333 (inactive) in test [3]; 0.0874 (inactive) in [4]; -1.08 (inactive) in test [10]; 0.756 (inactive) in test [12]. Besides, the z-score in test [13] was 0.0735 (inactive); in [14] it was -0.139 (inactive); in test [15], 0.459 (inactive); in [16], -0.879; in test [17] it was -1.81 (inactive); in [18], -3.23 (inactive). Further, the z-score in test [19] was -3.05.

For the compound `COc1ccc(C(O)C2C=CC3C(=O)N(C)C(=O)C3N2N2CCCCC2)cc1OCc1ccccc1` (stereo not given), the composite z-score in test [1] is 0.0847; in [5] it was 0.701; in test [6] it was -0.0332; in test [7] it was 0.0884; in [8] it was 0.836; in test [9] it was -0.282. This compound also showed a composite z-score in test [11] of 0.11. The z-score in test [2] is 0.135 (inactive); in [20], -0.314 (inactive); in [3] it was 0.433 (inactive); in test [4], -0.342 (inactive); in test [10], -1.54 (inactive); in test [12], 2.29 (inactive). Moreover, the z-score was 1.53 (inactive) in test [13]; 0.42 (inactive) in test [14]; 1.27 (inactive) in test [15]; -1.16 in [16]; 0.0637 (inactive) in test [17]; -1.56 (inactive) in test [18]. In addition, the z-score in test [19] came out at 1.31.

`COc1ccc([C@H]2C[C@H]3C(Br)=C[C@]2(OC)C(=O)[C@]32CO2)cc1`: the composite z-score in [1] was -0.225; in test [5], -0.0817; in test [6], -0.128; in test [7], 0.806; in [8] it was -0.278; in test [9], -0.038. Besides, in test [11], the composite z-score was -0.0536. Besides, the z-score in [2] is 0.147 (inactive); in test [20] it was -0.64 (inactive); in [3], 0.586 (inactive); in [4] it was 2.58 (inactive); in test [10], -0.882 (inactive); in test [12] it was 0.262 (inactive). The z-score is 0.0516 (inactive) in test [13]; -0.29 (inactive) in [14]; -0.21 (inactive) in [15]; -0.242 in test [16]; 0.0866 (inactive) in [17]; 0.295 (inactive) in test [18]. In addition, in test [19], the z-score is -0.292.
